Test results from PubChem BioAssay (NCI).
This is part of a sample that, as a whole, favours compounds with a hit. Of some 83,000 tested, about 20% had one in any assay.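 A percent growth of 40 corresponds to 60% growth inhibition; 0 means no net growth; -100 means all cells died. Active threshold: below 10.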 Values without a mark were called inactive. Active and inactive are the calls of the source.

What was measured:
Assay in all cases: NCI-60 one-dose screen, 48 h (100 = growth as untreated, 0 = no growth, -100 = all killed)
Details in all cases: 10 µM unless noted
[1] = system: HCT-15 colon
[2] = system: HT29 colon
[3] = system: SNB-75 CNS
[4] = system: SNB-19 CNS
[5] = system: U251 CNS
[6] = system: PC-3 prostate
[7] = system: UACC-62 melanoma
[8] = system: LOX IMVI melanoma
[9] = system: SK-MEL-28 melanoma
[10] = system: SK-MEL-2 melanoma
[11] = system: EKVX NSCLC
[12] = system: SN12C renal
[13] = system: UO-31 renal
[14] = system: TK-10 renal
[15] = system: CAKI-1 renal
[16] = system: A498 renal
[17] = system: CCRF-CEM leukemia
[18] = system: MOLT-4 leukemia
[19] = system: ACHN renal
[20] = system: SK-MEL-5 melanoma

Row | SMILES | growth [1] | growth [2] | growth [3] | growth [4] | growth [5] | growth [6] | growth [7] | growth [8] | growth [9] | growth [10] | growth [11] | growth [12] | growth [13] | growth [14] | growth [15] | growth [16] | growth [17] | growth [18] | growth [19] | growth [20]
1 | COc1cccc(CNc2ncnc3c2ncn3C2OC(CO)C(O)C2O)c1O (stereo unspecified) | 4.06% (active) | 26.5% | -12.4% (active) | 31.2% | 12.6% | 15.7% | 6.74% (active) | -0.915% (active) | 29% | -6.73% (active) | 24.6% | -3.64% (active) | 7.67% (active) | 6.39% (active) | -2.16% (active) | -0.46% (active) | -17.3% (active) | 0.14% (active) |  | 
2 | CCC(=C(c1ccc(OCCN2CCCC2)cc1)c1ccc(OCCN2CCCC2)cc1)c1ccc(Cl)cc1 | -70.5% (active) | -49.9% (active) | -58.2% (active) | -19% (active) | -77.4% (active) | -7.15% (active) | -46.9% (active) | -90.3% (active) | -81.7% (active) | -28.2% (active) | 92.7% | -62.9% (active) | -73.4% (active) | -12.5% (active) | -58.7% (active) | 46.8% | -38.7% (active) | -27.2% (active) | -84.6% (active) | 
3 | COc1cc(-c2cc(-c3cccs3)c(C#N)c(N3CCOCC3)n2)cc(OC)c1OC | 25.2% | 22.2% | 69.2% | 95.2% | 52.9% | 67% | 63.6% | 81.5% | 91.4% | 95.6% | 88.1% | 77.9% | 58.9% | 92.5% |  | 66.4% | 38.8% | 28.3% | 71.2% | 
4 | O=C(CSc1nc2ccc([N+](=O)[O-])cc2[nH]1)Nc1cccc(C(F)(F)F)c1 | 23.5% | 11.3% | 25.5% | 15.2% | 16.4% | 9.66% (active) | 6.34% (active) | 26.9% | 22.2% | -5.5% (active) | 23.9% | 9.37% (active) | 8.44% (active) | 25.1% | 1.15% (active) | -6.75% (active) | 19% | 8.77% (active) | 16% | 
5 | CCN(CC)CCNC(=O)c1cn2ncnc(Oc3ccc(NC(=O)Nc4ccc(Cl)c(C(F)(F)F)c4)c(F)c3)c2c1C | -38.7% (active) | -42.3% (active) | -7.89% (active) | -48% (active) | -48.6% (active) | 7.99% (active) | -46.2% (active) | -95.4% (active) | -86.6% (active) | -36.9% (active) | 24.5% | 62.5% | -53% (active) | 27.8% | 39.6% | 21.1% | 4.8% (active) | -20.8% (active) | -44.5% (active) | 
6 | N#C/C(=C\c1ccc(-c2ccc(Cl)cc2)o1)C(=O)Nc1ncc(Cc2ccc(Cl)cc2)s1 | 37.6% | 62.4% | -31.1% (active) | 79.1% | -33.9% (active) | 28.8% | 46.1% | 15.5% | 34.2% | 95.4% | 33.7% | -0.639% (active) | 42.1% | 19.8% |  | 69.9% | 41.4% | 78.3% | 5.97% (active) | 
7 | COc1cc2c(c(OC)c1OC)-c1ccc(OC)c(=O)cc1[C@@H](NC(=O)CCl)CC2 | 7.81% (active) | 4.97% (active) | 78.9% | 39.1% | 4.55% (active) | 22.8% | 20.8% |  |  | 41.1% | 74.3% | 19.3% | 32.8% | 34.1% | 30.1% | -4.98% (active) |  | 20.9% | 25.4% | -73.7% (active)
8 | CN(C)c1ccc(Nc2cc(-c3cccc(OC(F)(F)F)c3)nc3ccc(N4CCCC4)cc23)cc1 | -45.5% (active) | -12.8% (active) | 55% | 66% | -59.2% (active) | 18% | 90.1% | -73.7% (active) |  | 106% | 89.3% | 40.3% | 74% | 95.4% | 89.6% | 98.3% | 3.82% (active) | 2.94% (active) | 97.6% | 
9 | C#Cc1cccc(Nc2ncnc3ccc(-c4cnc(N)nc4)cc23)c1 | 23.1% | 48% | 6.34% (active) | 47.2% | 54.7% | 27.1% | 24.8% | 22.2% | 38.1% | 19.8% | 2.36% (active) | 7.3% (active) | -5.12% (active) | -9.72% (active) | 2.19% (active) | -44.6% (active) |  | 19.6% | 3.99% (active) | 
10 | N#Cc1nc(-c2ccccc2)oc1S(=O)(=O)N1CCOCC1 | -15.4% (active) | 99.5% | 94.4% | 91.7% | 93.7% | 100% | 91% | 68.2% | 106% | 90.2% | 106% | 74.1% | 82.9% | 94.5% | 66.9% | 89.7% | -20.9% (active) | -16% (active) | -97.7% (active) | 
11 | Fc1ccc(Nc2nc3nonc3nc2Nc2ccc(I)cc2)cc1 | 6.8% (active) | 3% (active) | -5.57% (active) | 18.6% | -45% (active) | 4.86% (active) | -21.4% (active) |  |  | -39.7% (active) | 3.92% (active) | -5.7% (active) | -7.55% (active) | -2.84% (active) | 11.3% | -36.1% (active) | 1.66% (active) | -35.7% (active) | 4.53% (active) | -72.7% (active)
12 | CC(C)(C)[Si](C)(C)O[C@H]1C(=O)C=CN2CC=C[C@@H]12 | 104% [100 µM] | 106% [100 µM] | 91% [100 µM] | 89.1% [100 µM] | 98.5% [100 µM] | 91.9% [100 µM] | 85.3% [100 µM] | 102% [100 µM] | 117% [100 µM] | 112% [100 µM] | 91.2% [100 µM] | 97.4% [100 µM] | 80.3% [100 µM] | 108% [100 µM] | 104% [100 µM] | 97.9% [100 µM] | 106% [100 µM] | 118% [100 µM] | 101% [100 µM] | 
13 | CC1=C(Nc2ccc(N3CCN(C)CC3)cc2)C(=O)c2cncnc2C1=O | 94.2% | 112% | 131% | 97.3% | 83.6% | 21.7% | 93.8% | -13.6% (active) | 121% | 109% | 98.3% | 98.5% | 86.2% | 142% | 87.9% | 113% | 5.93% (active) | -11.9% (active) | 6.25% (active) | 
14 | Cc1nc2sc(C(=O)Nc3ccccc3)c(N)c2cc1C(=O)c1ccccc1 | 24.4% | 22.9% | 26.2% | 21.3% | 25.4% | 33.4% | 17.4% | 50% | 46.8% | 49.9% | 35.2% | 81.5% | 59.5% | 54.7% | 35.6% | -3.88% (active) | 8.47% (active) | 31.6% | 51.7% | 
15 | O=C(CI)NC1Oc2ccccc2-c2oc(=O)c(-c3ccccc3)cc21 (stereo unspecified) | -83% (active) | -55% (active) | -20.9% (active) | 80.8% | -48.6% (active) | -72.8% (active) | -22.8% (active) | -82.8% (active) | 46.3% | -16.4% (active) | 70.4% | -71.2% (active) | -94.7% (active) | -73.5% (active) | -100% (active) | 82.1% | -23.4% (active) | -25.8% (active) | -91.3% (active) | 
16 | COc1ccc(N2CCC(=O)NC2=S)cc1 | 102% | 105% | 96.6% | 105% | 103% | 107% | 99.2% | 94.8% | 111% | 102% | 102% | 98.3% | 86.5% | 100% | 95.4% | 108% | 111% | 105% | 104% | 
